Reference: PubChem BioAssay (Tox21)
Several values for one entry are separate records, joined by “and”; a condition that tells them apart may be missing. Identical values can stand only once. Records with an inconclusive call do not appear. Entries that show only a call come without a potency. Activity calls are given as the source filed them. Unless noted, the call rests on the fitted dose curve; in most records, active means well fitted curve in the direction sought with a large enough effect in the repeat runs; inconclusive means weak or mixed curves; inactive means no such curve, though single readings can be large; an effect the other way counts as inactive or inconclusive.

Key:
[1] = qHTS assay for small molecule agonists of the p53 signaling pathway (AID 651631; calls by dose curve; further: nearly all actives have a fitted effect of over 15% in size)
How it was run: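 Testing took place in human colorectal HCT-116 cells with stable p53RE-driven beta-lactamase. After 16 h of compound exposure at 37 °C, a FRET substrate was added and fluorescence recorded 2 h later.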

[2] = qHTS assay for small molecule agonists of the p53 signaling pathway - cell viability (AID 651633; calls by dose curve; further: series mostly up to about 83 µM; nearly all actives have a fitted effect of over 30% in size)
How it was run: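 p53RE-bla cells, seeded at 4,000 per well and rested 5 h at 37 C/5% CO2, received compounds in DMSO for 16 h at 37 C. CellTiter-Glo was then added, and luminescence was read after 30 min at room temperature to gauge cytotoxicity.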

[3] = qHTS assay for small molecules that induce genotoxicity in human embryonic kidney cells expressing luciferase-tagged ATAD5 - cell viability (AID 651634; calls by dose curve; further: nearly all actives have a fitted effect of over 25% in size)
How it was run: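 Live-cell protease activity (CellTiter-Fluor, fluorescence) indicates viability. HEK293T cells with luciferase-tagged ATAD5; 15.5 hr compound treatment at 37C.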

[4] = qHTS assay for small molecule disruptors of the mitochondrial membrane potential - cell viability (AID 720634; calls by dose curve;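 further: human HepG2 liver cancer cells; series mostly up to about 83 µM; nearly all actives have a fitted effect of over 20% in size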)
How it was run: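 Human hepatoma HepG2 cells were treated for 1 hr with test chemicals, then given m-MPI dye and CellTiter-Glo. Cell viability reflects luminescence proportional to cellular ATP.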

[5] = qHTS assay to test for compound auto fluorescence at 535 nm (green) in HepG2 cells (AID 720675)
[6] = qHTS assay to test for compound auto fluorescence at 460 nm (blue) in HEK293 cells (AID 720678)
How it was run: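 Intrinsic compound fluorescence is recorded in live HEK293 cultures after overnight incubation at 37C, 5% CO2, using excitation 405 nm and emission 460 nm. Values are referenced to triamterene.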

[7] = qHTS assay to test for compound auto fluorescence at 590 nm (red) in HEK293 cells (AID 720679)
How it was run: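 Red autofluorescence, HEK293 cells: 2,000 cells/well; attach 4-5 hr 37C; add 23 nL cpd or DMSO; incubate o/n 37C 5% CO2; read Ex540/Em590; Rose Bengal sodium reference.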

[8] = qHTS assay to test for compound auto fluorescence at 460 nm (blue) in HEK293 cell free culture (AID 720681)
How it was run: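 Test compounds were pinned into cell-free culture medium (DMEM with 10% FBS) and fluorescence was read directly at Ex/Em 405/460 nm. Signals were expressed as fluorescence equivalents of triamterene, with DMSO vehicle as control.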

[9] = qHTS assay to test for compound auto fluorescence at 535 nm (green) in HEK293 cell free culture (AID 720682)
How it was run: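 DMEM + 10% FBS, cell-free; cpd or DMSO pinned in; Ex485/Em535 read; output as fluorescein-equivalent signal.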

[10] = qHTS assay to test for compound auto fluorescence at 590 nm (red) in HEK293 cell free culture (AID 720683)
How it was run: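 Tox21 10K library compounds were pinned into cell-free DMEM with 10% FBS and fluorescence was read at excitation 540 nm. Activity is expressed as Rose Bengal sodium equivalency.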

[11] = qHTS assay to test for compound auto fluorescence at 590 nm (red) in HepG2 cell free culture (AID 720684)
How it was run: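 Measured in medium alone (MEM containing 10% FBS) following pintool addition of compound; emission at 590 nm with 540 nm excitation, referenced to Rose Bengal sodium.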

[12] = qHTS assay to test for compound auto fluorescence at 460 nm (blue) in HepG2 cell free culture (AID 720685)
How it was run: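 Compound (23 nL) or DMSO pinned into cell-free MEM with 10% FBS; blue fluorescence read at 405/460 nm excitation/emission, expressed as auto-fluorescence equivalency to triamterene.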

[13] = qHTS assay to test for compound auto fluorescence at 535 nm (green) in HepG2 cell free culture (AID 720686)
[14] = qHTS assay to test for compound auto fluorescence at 460 nm (blue) in HepG2 cells (AID 720687)
How it was run: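 Cells (2,000/well in MEM with 10% FBS) attached overnight at 37 C, then were exposed to compound or DMSO for 1 hr at 37 C, 5% CO2. Fluorescence read at Ex/Em 405/460 nm, expressed as triamterene-equivalent signal.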

[15] = target: Glucocorticoid receptor (Homo sapiens) (UniProt P04150); test: qHTS assay to identify small molecule agonists of the glucocorticoid receptor (GR) signaling pathway (AID 720691; active means well fitted activation curve with a large enough effect in the signal ratio in the repeat runs, not every such curve was filed as active; the % refers to the signal ratio)
Chain of Glucocorticoid receptor (Homo sapiens) (P04150 whole entry, looked up): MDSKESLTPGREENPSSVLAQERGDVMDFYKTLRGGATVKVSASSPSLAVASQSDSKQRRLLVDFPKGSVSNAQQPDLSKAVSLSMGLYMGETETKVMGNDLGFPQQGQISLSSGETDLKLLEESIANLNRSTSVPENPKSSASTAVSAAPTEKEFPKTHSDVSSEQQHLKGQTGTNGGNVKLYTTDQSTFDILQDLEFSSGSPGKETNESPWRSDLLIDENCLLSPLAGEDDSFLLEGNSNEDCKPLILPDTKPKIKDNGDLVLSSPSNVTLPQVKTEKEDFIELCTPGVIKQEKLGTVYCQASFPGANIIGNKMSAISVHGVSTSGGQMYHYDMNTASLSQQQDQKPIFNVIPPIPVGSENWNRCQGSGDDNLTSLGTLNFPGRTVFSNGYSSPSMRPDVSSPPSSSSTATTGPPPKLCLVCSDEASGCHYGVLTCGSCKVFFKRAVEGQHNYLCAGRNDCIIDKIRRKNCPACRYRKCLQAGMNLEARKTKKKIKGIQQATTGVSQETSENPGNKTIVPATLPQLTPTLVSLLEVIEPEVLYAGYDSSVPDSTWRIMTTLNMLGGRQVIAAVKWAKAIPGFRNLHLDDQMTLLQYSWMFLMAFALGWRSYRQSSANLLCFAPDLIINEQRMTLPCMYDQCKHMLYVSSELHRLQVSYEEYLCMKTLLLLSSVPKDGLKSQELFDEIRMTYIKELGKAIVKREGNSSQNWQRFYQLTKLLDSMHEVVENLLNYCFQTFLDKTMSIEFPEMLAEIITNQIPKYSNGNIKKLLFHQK
How it was run: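 Beta-lactamase reporter activity, read as fluorescence intensity, was measured in GR-bla HeLa cells exposed to compounds for 18 h at 37 C and then loaded with LiveBLAzer B/G FRET substrate for 2 h at room temperature.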

[16] = target: Glucocorticoid receptor (Homo sapiens) (UniProt P04150); test: qHTS assay to identify small molecule antagonists of the glucocorticoid receptor (GR) signaling pathway (AID 720692; active means well fitted inhibition curve with a large enough effect in the signal ratio in the repeat runs, not every such curve was filed as active; the % refers to the signal ratio)
How it was run: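 Fluorescence from cleaved LiveBLAzer B/G FRET substrate reports GRE-driven beta-lactamase in HeLa cells; compounds are tested against 5 nM dexamethasone (final) over 18 h at 37 C, substrate incubation 2 h at room temperature.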

[17] = qHTS assay for small molecules that induce genotoxicity in human embryonic kidney cells expressing luciferase-tagged ATAD5 (AID 651632); further: nearly all actives have a fitted effect of over 15% in size
How it was run: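 Genotoxicity read-out via ATAD5-luciferase: HEK293T cells, 16 hr compound incubation at 37C, Amplite detection.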

[18] = qHTS assay for small molecule disruptors of the mitochondrial membrane potential (AID 720635); further: potency means the concentration at half of the fitted maximal effect
How it was run: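 HepG2 cells (2,000/well) attached overnight at 37C, then took compound for 1 hr at 37C, 5% CO2. Mito-MPS dye was added for 30 min; fluorescence was read at 490/535 nm (monomers) and 540/590 nm (aggregates).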

[19] = qHTS assay to test for compound auto fluorescence at 535 nm (green) in HEK293 cells (AID 720680)
[20] = qHTS assay to test for compound auto fluorescence at 590 nm (red) in HepG2 cells (AID 720674)
How it was run: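 Rose Bengal sodium served as the red fluorophore standard. HepG2 monolayers (overnight attachment, MEM with 10% FBS) were exposed to test compounds for 1 hr at 37 C and read at Ex 540/Em 590 nm.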

Compound | outcome [1] | outcome [2] | outcome [3] | Potency [4] | outcome [5] | outcome [6] | outcome [7] | outcome [8] | outcome [9] | outcome [10] | outcome [11] | outcome [12] | outcome [13] | outcome [14] | outcome [15] | Potency [16] | outcome [17] | Potency [18] | outcome [19] | outcome [20]
CN(C)[C@@H]1C(=O)C(C(N)=O)=C(O)[C@@]2(O)C(=O)C3=C(O)c4c(O)cccc4[C@@](C)(O)[C@H]3C[C@@H]12 | inactive | inactive | inactive | inactive | inactive | inactive | inactive | inactive | inactive | inactive | inactive | inactive | inactive | inactive | inactive | inactive | – | – | – | –
CC1C=[C-]C=C1.[C-]#[O+].[C-]#[O+].[C-]#[O+].[Mn] | – | inactive | inactive | inactive | inactive | inactive | – | inactive | inactive | inactive | inactive | inactive | inactive | inactive | inactive | inactive | inactive | inactive | – | –
O=C1CCCN1 | – | inactive | inactive | inactive | inactive | inactive | – | inactive | inactive | inactive | inactive | inactive | inactive | inactive | inactive | inactive | inactive | inactive | inactive | –
C#CCN(C)[C@H](C)Cc1ccccc1 | – | inactive | inactive | inactive | inactive | inactive | – | inactive | inactive | inactive | inactive | inactive | inactive | inactive | inactive | inactive | inactive | inactive | inactive | inactive
C[C@]12CC[C@H]3[C@@H](CC[C@@]45O[C@@H]4C(O)=C(C#N)C[C@]35C)[C@@H]1CC[C@@H]2O | – | inactive | inactive | inactive | inactive | inactive | inactive | inactive | inactive | inactive | inactive | inactive | inactive | inactive | – | – | inactive | – | inactive | inactive
C1CN2CCN1CC2 | – | inactive | inactive | – | inactive | inactive | – | inactive | inactive | inactive | inactive | inactive | inactive | inactive | – | – | inactive | – | – | inactive
CN(N=O)c1ccccc1 | – | inactive | inactive | inactive | inactive | inactive | inactive | inactive | inactive | inactive | inactive | inactive | inactive | inactive | inactive | inactive | inactive | inactive | inactive | –
OCCN(CCO)CCO | – | – | inactive | – | inactive | inactive | inactive | inactive | inactive | inactive | inactive | inactive | inactive | inactive | – | – | – | – | inactive | inactive
CCOP(=S)(OCC)Oc1cnc2ccccc2n1 | inactive | inactive | inactive | – | inactive | inactive | – | inactive | inactive | inactive | inactive | inactive | inactive | inactive | inactive | inactive | inactive | – | – | –
CC(C)OC(=O)Nc1cccc(Cl)c1 | inactive | inactive | inactive | – | inactive | inactive | inactive | inactive | inactive | inactive | inactive | inactive | inactive | inactive | – | – | inactive | 47.9 µM (active) and 24.3 µM (active) | inactive | –
CCCN(CCC)c1c([N+](=O)[O-])cc(C(F)(F)F)cc1[N+](=O)[O-] | – | inactive | inactive | inactive | inactive | inactive | – | inactive | inactive | inactive | inactive | inactive | inactive | inactive | – | – | inactive | – | inactive | –
